Measured values published in ChEMBL document CHEMBL3433997, “St. Jude Leishmania screening dataset” (2016).

Assays:
Type in all cases: functional
[1] = biological target: Solute carrier family 2, facilitated glucose transporter member 1 (Homo sapiens) (UniProt P11166); assay: ST_JUDE_LEISH: Cytotoxicity at 2uM final concentration against transgenic Leishmania Mexicana promastigotes LmGLUT1 that are glucose transport deficient and complemented with the human glucose transporter GLUT1. Activity is measured by DNA content using SYBR green in vitro
[2] = biological target: Hexose transporter 1 (Plasmodium falciparum) (UniProt O97467); assay: ST_JUDE_LEISH: Cytotoxicity at 2uM final concentration against transgenic Leishmania Mexicana promastigotes LmPfHT that are glucose transport deficient and complemented with the Plasmodium falciparum hexose transporter. Activity is measured by DNA content using SYBR green in vitro
[3] = biological target: Glucose transporter (Leishmania mexicana) (UniProt O61059); assay: ST_JUDE_LEISH: Cytotoxicity at 2uM final concentration against transgenic Leishmania Mexicana promastigotes LmGT2 that are glucose transport deficient and complemented with the L. Mexicana glucose transporter 2. Activity is measured by DNA content using SYBR green in vitro

Chain of Solute carrier family 2, facilitated glucose transporter member 1 (Homo sapiens) (P11166 whole entry): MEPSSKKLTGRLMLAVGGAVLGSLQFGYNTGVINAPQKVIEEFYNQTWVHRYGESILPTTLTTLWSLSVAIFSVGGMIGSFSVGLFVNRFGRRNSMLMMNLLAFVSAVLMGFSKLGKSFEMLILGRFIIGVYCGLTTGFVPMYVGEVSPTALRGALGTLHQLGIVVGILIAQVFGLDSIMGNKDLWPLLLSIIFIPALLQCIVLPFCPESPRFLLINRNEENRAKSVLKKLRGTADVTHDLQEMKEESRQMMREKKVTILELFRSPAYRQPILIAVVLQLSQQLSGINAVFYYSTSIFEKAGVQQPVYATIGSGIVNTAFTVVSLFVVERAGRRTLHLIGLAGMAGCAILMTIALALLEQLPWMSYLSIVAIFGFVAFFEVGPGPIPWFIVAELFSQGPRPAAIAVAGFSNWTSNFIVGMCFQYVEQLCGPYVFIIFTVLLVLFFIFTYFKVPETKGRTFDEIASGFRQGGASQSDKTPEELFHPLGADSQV

| SMILES | inhibition [1] | inhibition [2] | inhibition [3] |
| --- | --- | --- | --- |
| CC(C)c1ccc(C2CCN(CCCCNC(=O)c3ccc(NC(=O)c4ccc(C(F)(F)F)cc4)cc3)CC2)c(O)c1 | 4.75% | 3.96% | 1.92% |
| CC(C)N1CCC(N(Cc2ccc(-c3ccc(C(F)(F)F)cc3)cc2)C(=O)Cn2c(CCc3cccc(F)c3F)cc(=O)c3ccccc32)CC1 | 0.12% | 1.55% | 1.16% |
| CC(=O)Oc1c(C2C=CCCC2)c(OC(C)=O)c2ccccc2c1OC(C)=O (stereo not given) | 1.04% | 3.27% | 1.98% |
| CNCCNCc1ccc(-c2ccc(-c3nc4cc(C(F)(F)F)ccc4[nH]3)cc2)cc1 | -0.49% | 3.17% | 2.46% |
| CCn1ncc2c(N3CCCC3=O)cc(C(=O)N[C@@H](Cc3ccccc3)[C@H](O)CNC(C)(C)c3cccc(C(F)(F)F)c3)cc21 | -0.71% | 0.84% | 5.42% |
| Cc1cc(Nc2ccc(C)c(Cl)c2)n2ncnc2n1 | -2.06% | -1.7% | -4.9% |
| CCC(C)c1ccc(Nc2nc(C)cc(N(CC)CCCN3CCCCC3)n2)cc1 (stereo not given) | -1.09% | 0.87% | 1.67% |
| O=C(Cn1c(SCc2cccc(F)c2F)cc(=O)c2ccccc21)N(CCCn1ccnc1)Cc1ccc(-c2ccc(C(F)(F)F)cc2)cc1 | 3.11% | 1.44% | 2.6% |
| COc1cc(Nc2ncc3c(C)nc(-c4cccc(Nc5ccc(CN6CCS(=O)(=O)CC6)cc5)c4)n3n2)cc(OC)c1OC | 14% | 5.79% | 3.49% |
| CC(C)Oc1ccc2c(c1)OC(c1ccccc1)(C(F)(F)F)NC2=O (stereo not given) | 14.6% | 12.2% | 7.18% |
| O=C(c1cc(-c2cccs2)n[nH]1)N1CCN(S(=O)(=O)c2ccc(Cl)s2)CC1 | 3.98% | 1.77% | 2.9% |
| COc1ccc(NC(=O)Nc2ccc(-c3ccccc3)cc2)cc1Cn1nc(Cl)c(N2CCCNCC2)cc1=O | 0.73% | 0.83% | 0.02% |
| COc1cccc(-c2ccc(NC(=O)C3CCCN(Cc4cccc(OC)c4O)C3)cc2)c1 (stereo not given) | 3.21% | 2.29% | -0.64% |
| COc1cc(NC(=O)/C=C/c2cc3ccccc3n2C)ccc1OCCN(C(C)C)C(C)C | 4.23% | 4.39% | 3.12% |
| CN(CCCNC(=S)NC12CC3CC(CC(C3)C1)C2)CCCNc1ccnc2cc(Cl)ccc12 | -1.07% | 0.09% | 1.25% |
| N#CC(CC(=O)c1ccc(Cl)cc1)c1cccc(F)c1 (stereo not given) | 1.46% | -1.27% | 1.13% |
| CNC(=O)CC(=O)NCCc1ccc(Cl)cc1 | -0.63% | 1.17% | 0.06% |
| CC(C)c1sc(N2CCCCC2)nc1C(=O)Nc1ccc(F)cc1C(F)(F)F | 2.82% | 0.82% | 2.35% |
| CC(C)CN1CCC(COc2ccc3ncn(-c4cc(O[C@H](C)c5ccccc5C(F)(F)F)c(C(N)=O)s4)c3c2)CC1 | 77.7% | 74.7% | 60.6% |
| CCN(CCCN1CCCCC1)c1cc(C)nc(Nc2cc(Cl)cc(Cl)c2)n1 | 0.93% | 2.39% | 1.01% |
| O=C(Nc1ccc2oc(-c3ccc(Br)cc3)nc2c1)c1ccc([N+](=O)[O-])o1 | 10.3% | 6.94% | 6.73% |
| Cc1cc(F)ccc1-c1nc(Nc2ccncc2)c2ccn(C)c2n1 | 1.12% | 2.6% | 0.38% |
| CCOC(=O)/C(=N\OC(C(=O)OC(C)(C)C)c1ccccc1)c1csc(NC(c2ccccc2)(c2ccccc2)c2ccccc2)n1 (stereo not given) | 0.73% | 1.43% | 0.99% |
| Fc1ccc(Nc2ccnc3cc(-c4cccc(CN5CCCCC5)c4)ccc23)c(Cl)c1 | 4.23% | 3.95% | 3.3% |

| SMILES | inhibition [1] | inhibition [2] | inhibition [3] |
| --- | --- | --- | --- |
| COc1cc(C=CC(=O)N2CCN(Cc3cccc(C)c3)CC2)ccc1OCc1c(C)noc1C | 8.31% | 6.88% | 6.13% |
| CCOc1cc2ncnc(Nc3ccc(OCc4ccccc4F)c(Cl)c3)c2cc1OCC | -0.1% | 2.22% | 0.76% |
| Cc1cc(-c2cccc(CNC3CCN(C)CC3)c2)ccc1S(=O)(=O)NCCN1CCCC1 | 0.26% | 0.15% | 0.59% |
| O=C(c1cc(C(=O)Nc2ccccc2)c(=O)n(-c2ccccc2)c1)c1cc(Cl)ccc1O | 3.8% | 3.56% | 2.58% |
| CCCCN(C)CC#Cc1ccc(-c2ccc3[nH]c(C)c(Br)c(=O)c3c2)cn1 | 6.4% | 7.74% | 8.6% |
| Cc1nc(O)c2c(ccc3ccc(CN(C)c4ccc(C(=O)N[C@@H](CCC(=O)O)C(=O)O)cc4)cc32)n1 | -1.5% | -0.69% | -1.57% |
| Cc1ccc2c(c1C)NC(=O)C21NN=C(c2ccccc2)S1 (stereo not given) | -1.86% | -1.15% | -2.33% |
| CC(C)Nc1ccc(Nc2ccnc3cc4ccccc4cc23)cc1 | 1.19% | 4.38% | 0.5% |
| O=C(Nc1ccc(C(F)(F)F)cc1)c1cc(Br)cnc1NCCCn1ccnc1 | -0.53% | -4.7% | -3.55% |
| CC(=O)/N=C1\N=C(NC(C)=O)NC(C)(C)N1OCCCOc1ccc(Cl)c(Cl)c1 | 1.53% | 1.27% | 1.47% |
| CCCCOC(=O)NCCCC[C@H](NC(=O)OC(C)(C)C)C(=O)N[C@H](C(=O)OC(c1ccccc1)c1ccccc1)[C@H]1O[C@@H](n2ccc(=O)[nH]c2=O)[C@@H]2OC(C)(C)O[C@@H]21 | 0.88% | 0.71% | 0.44% |
| COc1cc(F)c2ncc(Cl)c([C@H](O)CN3CCC(NCc4ccc5c(n4)NC(=O)CO5)CC3)c2c1 | -1.35% | 0.88% | 0.03% |
| COc1ccccc1NC(=O)Nc1cccc(-c2ccc(-c3nc4cccc(C)c4[nH]3)s2)c1 | 3.95% | 6.34% | 3.94% |
| COc1ccc(CNC2CCN(C)CC2)cc1-c1ccc(S(=O)(=O)NC2CCC2)c(F)c1 | 0.83% | 0.39% | 1.91% |
| CN1CCC(C(=O)Nc2ccc(-c3ccc(-c4nc5ccccc5[nH]4)s3)cc2)CC1 | 0.79% | -2.31% | 0.49% |
| COc1ccc(CNCc2ccc(F)cc2)cc1-c1ccc(S(=O)(=O)NCCN2CCCC2)c(C)c1 | 2.82% | 3.53% | -2.85% |
| CC(C)(C)c1ccc2[nH]c(-c3ccc(/C=C/C(=O)NCc4cccc(C(F)(F)F)c4)cc3)nc2c1 | 3.32% | 5.66% | 2.22% |
| CCN(CC)c1cc(C)c2cc(NC(=O)c3cc(=O)c4ccccc4o3)ccc2n1 | 6.32% | 6.88% | 1.71% |
| CN(C)Cc1cccc(-c2ccc(NC(=O)c3ccc4c(=O)n(Cc5cnn(C)c5)cnc4c3)cc2)c1 | 1.78% | 2.88% | 4.86% |
| COc1ccc(-c2cc(C(=O)Nc3ccc(CCCN(C)Cc4ccc(OC)c(OC)c4)cc3)c3ccccc3n2)cc1 | 13.6% | 2.41% | 1.44% |
| CN(C)Cc1ccc2cc(NC(=O)c3ccc(-c4ccc(Cl)cc4)cc3)ccc2n1 | 2.13% | 1.6% | 2.79% |
| CCCc1ccc(Cc2cnc3nc(N)nc(N)c3c2C)cc1 | 39.1% | 53.8% | 40% |
| Cc1c(S(=O)(=O)Nc2ccc3nccc(N4CC(C)NC(C)C4)c3c2)sc2ccc(Cl)cc12 (stereo not given) | 5.22% | 6.03% | 3.81% |
| CC(c1cccc(S(=O)(=O)NCc2ccc(Cl)cc2Cl)c1)N1CCC(N2CCCCC2)CC1 (stereo not given) | 8.44% | 4.33% | 3.71% |

| SMILES | inhibition [1] | inhibition [2] | inhibition [3] |
| --- | --- | --- | --- |
| COc1ccc(Cc2c(C)nc3nc(N)nc(N)c3c2C)cc1 | 39% | 38.2% | 34.5% |
| C=C[C@]1(C)C[C@@H](OC(=O)CSC2CN3CCC2C3)[C@@]2(C)C3C(=O)CC[C@@]3(CC[C@H]2C)[C@@H](C)[C@@H]1O (stereo not given in full) | 72.8% | 73.2% | 59% |
| N=C(N)NN=CC(=O)Nc1cc([N+](=O)[O-])cc([N+](=O)[O-])c1 | 8.23% | 7.12% | 6.66% |
| CC(=O)N1Cc2ccccc2C1=O | 2.88% | 3.51% | 2.11% |
| CN(CCO)Cc1cccc(-c2ccc(NC(=O)c3cccc(C#N)c3)cc2)c1 | 1.6% | 0.52% | -2.56% |
| COCCN(C(=O)Cc1cccs1)C(C(=O)NCc1ccc(OC)cc1)c1ccc(C(C)C)cc1 (stereo not given) | 2.96% | -3.02% | -0.76% |
| Cc1ccc2c(N/N=C/c3ccccc3[N+](=O)[O-])cc(C)nc2c1 | 2.06% | -5.28% | 1.01% |
| CCN(CC)CCNc1ccnc2[nH]c3ccc(Cl)cc3c12 | 1.19% | -0.21% | -0.03% |
| COc1ccc2ncc(F)c([C@H](O)CN3CCC(NCc4ccc5c(c4)NC(=O)CO5)CC3)c2c1 | 1.17% | 0.49% | 1.56% |
| Cc1ccccc1C1CCN(c2ccc(NC(=O)c3ccc(Cl)nc3)cc2)CC1 | 3.34% | -3.74% | 3.84% |
| Cc1cc(Nc2ccc(O)cc2)nc2cc(O)ccc12 | 3.16% | 1.93% | 3.51% |
| CCCNC(=O)Nc1cc2cc(-c3ccc(CN4CCCC4)cc3)ccc2n2c(C)nnc12 | 4.57% | 3.01% | -1.87% |
| Fc1cc(CN2CCCC2)ccc1OCCCN1CCN(c2cccc(Cl)c2Cl)CC1 | 4.56% | 5.47% | 4.5% |
| O=C(c1cc(C(=O)Nc2ccccc2F)c(=O)n(-c2ccccc2F)c1)c1cc(Cl)ccc1O | 1.31% | -0.63% | -2.18% |
| O=C(Nc1ccccc1O)c1ccc(Oc2cccc(C(=O)Nc3ccccc3O)c2)cc1 | 3.99% | 4.01% | 1.13% |
| N=C(N)NC(=O)Nc1cc(F)c(Cl)c(Cl)c1 | 12.8% | 10.5% | 6.35% |
| CC1(CCN2CCC(c3c[nH]c4cnccc34)CC2)CCCc2c(Br)cccc2C1=O (stereo not given) | 54.7% | 25.4% | 95.5% |
| CCCOc1ccc2ccccc2c1CNCCCCCCNCc1c(OCCC)ccc2ccccc12 | 2.66% | 1.04% | -1.19% |
| Cn1cncc1-c1ccc2ncnc(Nc3ccc4c(cnn4Cc4ccccc4)c3)c2c1 | 1.39% | 2.21% | 1.22% |
| O=C(NC1CCCc2ccccc21)C1CCCN(C(=O)c2ccc(O)c(-c3ccc(Cl)c(Cl)c3)c2)C1 (stereo not given) | 1.28% | 2.04% | 2.38% |
| COc1ccc(CN2CCC(NCc3cccc(C(F)(F)F)c3)CC2)cc1 | 13.2% | 4.48% | 9.6% |
| CCOC(=O)/C(=N\OC(C)(C)C(=O)NCc1ccc(O)c(O)c1)c1csc(NC(c2ccccc2)(c2ccccc2)c2ccccc2)n1 | -2.31% | -1.09% | -1.17% |
